Results from PubChem BioAssay.

Test: change in splice reporter luminescence, either direction, cell-based, HEK293, spliceosome inhibition project, primary screen (AID 1101);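 also: HEK293 cells carrying a splicing-competent luciferase reporter gene; test concentration not given here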
Conditions: HEK293 splicing luciferase reporter, 24 h, higher = more signal, called active from +8 up or from −8 down

z-score, inactive:
CO[C@H]1COC(=O)CC=C[C@@H](C)COC(=O)[C@H]2CCCN2C(=O)CC=C[C@H]1C -0.104
CC(C)=CCCC(C)=CCON=C1[C@H]2CCn3c(=O)n(-c4ccccc4)c(=O)n3[C@H]2[C@H](O)[C@@H]2O[C@H]12 1.77
COc1ccc(O[C@H]2C=C[C@@H](c3ccccc3)O[C@@H]2COC(=O)NCc2cccc3ccccc23)cc1 -0.134
C#CCCCON=C1[C@H]2CCn3c(=O)n(Cc4cc5c(cc4Cl)OCO5)c(=O)n3[C@H]2[C@H](O)[C@@H]2O[C@H]12 -0.0845
COC(=O)[C@@H]1CC[C@H](C)[C@@H](c2ccc(C)cc2)N1C(=O)c1ccc(C=NOC[C@@H](O)[C@H]2O[C@@H]3OC(C)(C)O[C@@H]3[C@H]2O)cc1 0.569
CCOC(=O)[C@H](CC(C)C)NC(=O)CCC1CC(OC(=O)NCc2ccc3c(c2)OCO3)CC2(CCCC(COC(=O)NCCc3ccc(Cl)cc3)O2)O1 (stereo partly specified) 0.0274
CCOC(=O)[C@H](Cc1ccccc1)NC(=O)CCC1CC(OC(=O)NCCc2ccc(F)cc2)CC2(CCCC(COC(=O)NCCOc3ccccc3)O2)O1 (stereo partly specified) -0.421
CC(C)=NOC(C)CN1CCCc2nc(C)c(C)cc21 (stereo unspecified) 0.484
CCOC(=O)[C@H](Cc1ccccc1)NC(=O)CCC1CC(OC(=O)NCc2ccc3c(c2)OCO3)CC2(CCCC(COC(=O)NCCOC)O2)O1 (stereo partly specified) -0.991
CC(CCC(=O)OC[C@H]1O[C@H](C#Cc2ccccc2)C=C[C@@H]1Oc1ccc(C)cc1)=NO[C@H](C)c1cn([C@@H]2COC[C@H]2O)nn1 -1.45
CCN1C(C)=C(C(=O)OC)[C@@H](c2ccccc2)N2C(=O)[C@](O)(C(=O)OC)CC(C(C)=O)=C12 0.15
CCOC(=O)CCN1C(=O)[C@H]2[C@H]3[C@H](O)[C@H](O)CC(=NO[C@@H]4O[C@H](CO)[C@@H](O)[C@H](O)[C@H]4O)[C@H]3CC[C@H]2C1=O -0.265
CCC1=NOC(CCC2CC(OC(=O)NCc3cccc4c3OCO4)CC3(CCCC(COC(=O)NCCc4ccc(Cl)cc4)O3)O2)C1 (stereo unspecified) 0.116
CC(C)=CCCC(C)=CCON=C1C[C@@H](O)[C@@H](O)[C@@H]2[C@@H]3C(=O)N(C4CCCCC4)C(=O)[C@@H]3CC[C@H]12 -0.693
COC(=O)[C@@H]1CC[C@H](C)[C@@H](c2ccc(C)cc2)N1C(=O)c1ccc(C=NO[C@@H](C)c2cc(-c3c(C)cc(C)cc3C)no2)cc1 -1.04
CCN1C(=O)[C@H]2[C@H]3[C@H](O)[C@H](O)CC(=NO[C@H](C)c4cn([C@@H]5COC[C@H]5O)nn4)[C@@H]3CC[C@H]2C1=O 0.299
CC(C)=NOC[C@@H](O)[C@H]1O[C@@H]2OC(C)(C)O[C@@H]2[C@H]1O 0.211
COc1ccc(COC(=O)NN=C2C[C@@H](O)[C@@H](O)[C@@H]3[C@@H]4C(=O)N(C[C@@H]5CCCO5)C(=O)[C@@H]4CC[C@@H]23)cc1 -0.00678
COc1ccc(O[C@H]2C=C[C@@H](c3ccccc3)O[C@@H]2CON=C(C)CCN2CCCc3nc(C)c(C)cc32)cc1 -0.204
CCc1cc2c(nc1CC)CCN(CCC(C)=NOCC[C@@H]1C=C[C@H](OC(C)=O)[C@@H](COC(C)=O)O1)C2 0.192
CCOC(=O)[C@H](CC(C)C)NC(=O)CCC1CC(OC(=O)NCCc2ccc(F)cc2)CC2(CCCC(COC(=O)NCCCN3CCCC3=O)O2)O1 (stereo partly specified) 0.764
COc1ccc(COC(=O)NN=C2C[C@@H](O)[C@@H](O)[C@@H]3[C@@H]4C(=O)N(Cc5ccc6c(c5)OCO6)C(=O)[C@@H]4CC[C@H]23)cc1 0.491
CC(CCN1CCCCc2nc(C)c(C)cc21)=NOC[C@@H](O)[C@H]1O[C@@H]2OC(C)(C)O[C@@H]2[C@H]1O 0.595
O=C1[C@H]2CCn3c(=O)n(-c4ccccc4)c(=O)n3[C@H]2[C@H](O)[C@@H]2O[C@H]12 0.583
CC(C)=NO[C@H](C)c1cn([C@@H]2COC[C@H]2O)nn1 -0.413
CC(CCN1CCc2nc(-c3ccccc3)c(-c3ccccc3)cc2C1)=NO[C@@H](C)c1cc(-c2c(C)cc(C)cc2C)no1 -1.56
CC(C)CN1CCc2nc(-c3ccccc3)c3c(c2C1)CO[C@@H](C)C3 0.185
CCOC(=O)CCN1C(=O)[C@H]2[C@H]3[C@H](O)[C@H](O)CC(=NOCC=C(C)CCC=C(C)C)[C@@H]3CC[C@H]2C1=O 0.0459
CON=C[C@@H](OC)[C@H](C)C=CCC(=O)OC -0.165
CCOC(=O)CCN1C(=O)[C@H]2[C@H]3[C@H](O)[C@H](O)CC(=NO[C@@H]4O[C@H](CO)[C@@H](O)[C@H](O)[C@H]4O)[C@@H]3CC[C@H]2C1=O -0.104
CC(CCN1CCCc2nc(C)c(C)cc21)=NO[C@H](C)c1cn([C@@H]2COC[C@H]2O)nn1 0.169
CC(C)(C)N1C(=O)[C@H]2[C@H]3[C@H](O)[C@H](O)CC(=NOC[C@@H](O)COCc4ccco4)[C@H]3CC[C@H]2C1=O 1.13
CCOC(=O)CCN1C(=O)[C@H]2[C@@H]3C(=CC[C@H]2C1=O)C(=O)[C@H]1O[C@H]1[C@H]3O 6.66
COc1ccc(COC(=O)NN=C2C[C@@H](O)[C@@H](O)[C@@H]3[C@@H]4C(=O)N(C[C@@H]5CCCO5)C(=O)[C@@H]4CC[C@H]23)cc1 0.0734
CCN1C(=O)[C@H]2[C@H]3[C@H](O)[C@H](O)CC(=NOCC(C)C)[C@H]3CC[C@H]2C1=O 0.72
CC(C)=CCCC(C)=CCON=C1C[C@@H](O)[C@@H](O)[C@@H]2[C@@H]3C(=O)N(Cc4ccc5c(c4)OCO5)C(=O)[C@@H]3CC[C@H]12 0.294
